Measurements: the supplement of paper PMC10338343
± gives the standard deviation.

These sequences were tested on MILI (PIWIL2) piRISC loaded with piRNA #1 (26 nt) (assay: pre-steady-state target cleavage rate (min^-1); guide: piRNA #1 5'p-UGAGGUAGUAGGUUGUAUAGUAUCCA; MIWI and MILI are mouse PIWI proteins and EfPiwi is from a freshwater sponge; tags in brackets are library labels; higher = faster piRNA-guided slicing of the target). Settings: auxiliary factor: 500 nM mouse GTSF1.
Procedure, shortened: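 Active affinity-purified piRISC carrying one synthetic guide (1 nM) was mixed with a transcribed, DNA-blocked target RNA library […] in HEPES–potassium acetate buffer at 33 °C for 0–8 or 0–960 min, with or without 500 nM GTSF1 partner protein. Uncleaved targets were then sequenced and normalised to depth and to weakly complementary targets. Three trials were pooled, and k3 was capped at 0.0001 min^-1. A burst-and-steady-state fit was applied to obtain the pre-steady-state cleavage rate.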
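Further: 1 nM active piRISC with 0.1 nM target library at 33 °C single turnover.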

Row | Sequence | pre-steady-state target cleavage rate
1 | GGAGACCUUACUUUACAACCUACUACGUCA | 0.0613 ± 0.011
2 | GGAGACCUAACUAUACAACCUACAUGCUCA | 0.0479 ± 0.022
3 | GGAGACCUAUGAUAUGUACGUACUACCUGA | < 0.0001
4 | GGAGACCUAUCAUAUACAACCUACUACCUCA | 0.0423 ± 0.0085
5 | GGAGACCUAUCAAUACAACCUACAACCUCA | 0.0677 ± 0.015
6 | GGAGACCUAUGUAUACUUCCUACUACCUCA | 0.0232 ± 0.005
7 | GGAGACCUAUCUAUACGACCUACUACCUCA | 0.0198 ± 0.0044
8 | GGAGACCUAUGAUAUGUUGGUACUACCUCA [g2:g10:cont:t1A] | < 0.0001
9 | GGAGACCAUACUUUACAACCUACUACGUCA | 0.0972 ± 0.016
10 | GGAGACCUAUGAAUACAACCGACUACCUCA | 0.00328 ± 0.003
11 | GGAGACCUAUGUACUACAACCUACUACCUCA | 0.00901 ± 0.0026
12 | GGAGACCUAAGUAUACAACCUACAACCUCA | 0.0483 ± 0.0084
13 | GGAGACCUAUCUAUACAACCUACUAGCUGA | 0.00493 ± 0.0036
14 | GGAGACCUAUCUAUACAACCUACUAUCCUCA | 0.193 ± 0.023
15 | GGAGACCUAUGUAUAGAACGUACUACCUCA | 0.00362 ± 0.0018
16 | GGAGACCAUAGUAUACAACGUACUACCUCA | 0.0174 ± 0.0033
17 | GGAGACCUAUGUCUACAACCUACUACCUCA | 0.0245 ± 0.004
18 | GGAGACGAUACUAUACUUGCUACUACCUCA | 0.0658 ± 0.0062
19 | GGAGACCUAUGAUAAGAACCUACUUCCUCA | < 0.0001
20 | GGAGACCUUACAAUACAACCUACAACCUCA | 0.111 ± 0.011
21 | GGAGACCUUACUAUUCAACCUACUAGCUCA | 0.0771 ± 0.014
22 | GGAGACCUAUCUAUAGAACCUACUACCACA | 0.0472 ± 0.0098
23 | GGAGACGAUACUUUAGAACCUACUACCUCA | 0.16 ± 0.01
24 | GGAGACCUAUGAUUACAACCUACGACCUCA | 0.00452 ± 0.0036
